This passage reports growth inhibition results from PubChem BioAssay (NCI).

Compounds without any hit were thinned out: in the full panel of roughly 79,000, 15% have a hit. Values without a mark were called inactive. Rule as the data show it: active = growth inhibition above about 70%; inactive = the rest. Where a SMILES comes first, the peptide text is derived from it. [ ]: non-standard residue; d: D form. The star is where a group is joined. ξ: configuration not given here. NMeY = CN[C@@H](Cc1ccc(O)cc1)C(=O)O; Cbz = O=C(OCc1ccccc1)*; ξA = CC(N)C(=O)O

The assay is described as follows: NCI Yeast Anticancer Drug Screen. Data for the mlh1 rad18 strain (AID 175). The settings on record: S. cerevisiae mlh1 rad18 strain growth inhibition; at 50.0 µM; active compounds read high. In short, it runs like this:
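Genetically defined yeast (DNA repair-deficient) exposed to compounds; growth inhibition determined relative to vehicle.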
For `O=C1CCC(=O)O1`, the growth inhibition is -51.9%.

As for `O=C1C2C3C=CC(CC3)C2C(=O)C2C3C=CC(C3)C12` (stereo not given), the growth inhibition was 32.3%.

`COc1ccc2c3c(c(C(=O)O)oc13)CCC2`: the growth inhibition is 16.8%. With `COc1ccc2nc3cc(Cl)ccc3c(NCCCNCCCNc3c4ccc(Cl)cc4nc4ccc(OC)cc34)c2c1`, the growth inhibition is -23.1%. Take `CC(c1ccccc1)C1OCC(CCCCO)O1` (stereo not given): the growth inhibition was -20.1%. Turning to `CCc1cccc(CC)c1N=C(NC(=O)c1ccc(Br)cc1)SC`, the growth inhibition was -5.65%. Turning to `Oc1ccc(NCc2ccccc2)cc1`, the growth inhibition was 16.9%. For `COc1cccc(NC(=S)NC(=O)c2ccccc2)c1`, the growth inhibition was 45.7%. For `C/C(CC(O)(C(F)(F)F)C(F)(F)F)=N\NC(N)=S`, the growth inhibition was -9.3%.

Regarding `Cc1ccc(C(C(=O)O)c2ccc(C)cc2)cc1`, the growth inhibition is 29.2%. Take `CC1CC([NH-])C([NH-])C(C)(C)C1.[Cl][Pt+2][Cl]` (stereo not given): the growth inhibition was -49.2%. Regarding `Cc1[nH]c2ccccc2c1C(=O)Cc1ccc(Cl)cc1Cl`, the growth inhibition is 33.4%. Consider `CC(=O)Nc1ccc(S(=O)(=O)Oc2noc3ccc(Br)cc23)cc1`, for which the growth inhibition is 2.4%. `CCCCC(CCCC)NCC(C)OC(=O)c1ccc(N)cc1` (stereo not given): the growth inhibition was 16.3%.

Turning to `O=C(Nc1c(Cl)cccc1Cl)Oc1cccnc1`, the growth inhibition is -1.05%. As to `c1nnco1`, the growth inhibition is -18.2%. Turning to `O=C/C=C/N=c1ccn(O)cc1`, the growth inhibition is 2.1%. Consider `CO/N=C1\C(O)CC2C(C)(CCC3C2(C)CCC2(C)C4CC(C)(C)CCC4(C)CCC32C)C1C` (stereo not given), for which the growth inhibition is -5.85%. `CC(C)(C)OC(=O)NC(Cc1ccccc1)C(=O)OCN1C(=O)C2C3C=CC(C2C1=O)C1C2C(=O)N(COC(=O)C(Cc4ccccc4)NC(=O)OC(C)(C)C)C(=O)C2C31` (stereo not given): the growth inhibition is 20.4%. For the compound `CC1=NN(C(=O)c2ccncc2)C(=O)C1N=Nc1ccc([N+](=O)[O-])cc1Cl` (stereo not given), the growth inhibition was 14.1%. The value for `Cc1ccc(C2(C)CC/C(=N/N=C3/CCC(C)(c4ccc(C)c(C)c4)c4cc(C)c(C)cc43)c3cc(C)c(C)cc32)cc1C` (stereo not given) was -12.4%; that for `O=S(=O)(N=N/C=C1\C=CC=CN1O)c1cccs1` was -21.1%; that for `O=C(/C=C(\C(=O)c1ccccc1)c1ccccc1)c1ccc(Cl)cc1` was -24.6%.

For `C=CCSc1nc2ccc(NCn3c(=S)sc4ccccc43)cc2s1`, the growth inhibition was 56.7%. For `CCC/C=C/C=C\C(=O)O[C@@H]1[C@@H](C)[C@]2(O)[C@@H]3C=C(C)C(=O)[C@H]3CC(COC(C)=O)=C[C@H]2[C@@H]2C(C)(C)[C@]12OC(C)=O`, the growth inhibition was -26.2%. For the compound `O=C1CCCCC1O` (stereo not given), the growth inhibition is -26.1%. In the case of `COc1ccc(C[C@@H](C(=O)N[C@@H](C)C(N)=O)N(C)C(=O)[C@@H]2CCCN2C(=O)[C@H](CC(C)C)NC(=O)C(C)NC(=O)OCc2ccccc2)cc1` (stereo not given in full) (Cbz-[ξA]LP[NMeY](Me)A-NH2) it was -44.2%. The value for `Cc1ccc(N=Nc2ccc(C)cc2NC(=O)c2ccc(Cl)cc2)cc1` was 8.85%; that for `O=C1c2ccc3ccccc3c2C(=O)c2ccc3ccccc3c21` was -16.8%; that for `CCOC(=O)c1c(-c2ccc(OC)cc2)c(C#N)c(=S)n(C2OC(COC(C)=O)C(OC(C)=O)C(OC(C)=O)C2OC(C)=O)c1-c1ccccc1` (stereo not given) was 13.4%. As to `COc1ccc(C(=O)Oc2ccccc2C)cc1`, the growth inhibition was -1.95%. Turning to `O=C1Oc2cc3c(c4cccc1c24)O[C@H](c1ccccc1)[C@@H](c1ccccc1)[C@@H]3c1ccc(Cl)cc1`, the growth inhibition is 9.3%.

Regarding `CN1C(=O)C(=O)n2c(cc3ccccc32)C1=O`, the growth inhibition was -13.1%. Turning to `Cc1cc(C)c(C2CNCc3cc4c(cc32)CNCC4c2c(C)cc(C)cc2C)c(C)c1` (stereo not given), the growth inhibition is -131%. In the case of `NCCO` it was -18.9%. As for `Cc1ccc(S(=O)(=O)Nc2nc3ccccc3c(=O)n2C2CCCCC2)cc1`, the growth inhibition is -3.5%. Turning to `O=C1OC(c2ccc3c(c2)CCCC3)=C/C1=C/c1ccc2c(c1)OCO2`, the growth inhibition was -15.9%.

`O=C(Nc1cccc2ccccc12)OCC1CC1`: the growth inhibition is -4.4%. Consider `O=C1OCC2C(=O)N3Cc4cc5ccccc5nc4C3CC12` (stereo not given), for which the growth inhibition is 9.55%. On to `C/C(=N/NC(=O)NN)c1cccc(O)c1`, for which the growth inhibition is -19.2%.
